Source: PubChem (National Center for Advancing Translational Sciences (NCATS))
TRPV1 potentiator = enhances activation of the human vanilloid receptor TRPV1 | Q8NER1 | TRPV1-expressing cells, Fluo-8 calcium influx, capsaicin EC20 potentiation | potentiation, % at 8.33 µM | 320,000 tested, 0.02% active | AID 540277; in the data active = potentiation above about 80%; inconclusive = between about 30% and that limit; note: 0% is about no effect
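TRPV1-expressing cells were cultured overnight at 35.5C and loaded with Fluo-8 calcium dye for 40 to 90 min at room temperature. After a 10 s baseline, compound was added and calcium influx was read kinetically for 3 min (ex 480/em 520 nm).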
TRPV1 ag = human TRPV1 agonism | Q8NER1 | activation, % at 8.33 µM | 320,000 tested, 0.19% active | AID 540275 | TRPV1-expressing cells, Fluo-8 calcium influx, agonist mode; in the data active = activation above about 80%; inconclusive = between about 30% and that limit; note: 0% is about no effect
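Cells expressing TRPV1 were dye-loaded with Fluo-8 and read kinetically: 10 s baseline, 3 min after compound (agonist portion), then 2 min after EC20 capsaicin (allosteric enhancer portion). Calcium-bound dye fluorescence at 480/520 nm.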
TRPML1 blocker = blocks the human TRPML1 channel; TRPML1-inducible cells, Ca2+ dye fluorescence, FDSS; hits give low values; inhibition of EC80 agonist-evoked calcium signal; Q9GZU1; 390,000 tested, 0.02% active; activity change, negative = inhibition, % (concentration not given with the values); AID 624415; in the data active = activity change below about -50%; inconclusive = between about -30% and that limit;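 note: stimulus is agonist 54-4 at its EC80 concentration; % is set by controls: 0 for no effect and ±100 for the full control effect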
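Calcium fluorescence in TRPML1-DL cells induced overnight with Tet: a 110 s read after compound pin addition, then a 110 s antagonist read after challenge with 54-4 at 4 uM final (EC80).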
TRHR PAM = allosteric enhancers of human TRH receptor. enhancement, % at 2 µM. 360,000 tested, 0.66% active. P34981. TRHR cells, fluo-8 calcium fluorescence, EC20 TRH enhancement; in the data active = enhancement above about 30%; note: 0% is about no effect
Target sequence (P34981 whole entry, looked up): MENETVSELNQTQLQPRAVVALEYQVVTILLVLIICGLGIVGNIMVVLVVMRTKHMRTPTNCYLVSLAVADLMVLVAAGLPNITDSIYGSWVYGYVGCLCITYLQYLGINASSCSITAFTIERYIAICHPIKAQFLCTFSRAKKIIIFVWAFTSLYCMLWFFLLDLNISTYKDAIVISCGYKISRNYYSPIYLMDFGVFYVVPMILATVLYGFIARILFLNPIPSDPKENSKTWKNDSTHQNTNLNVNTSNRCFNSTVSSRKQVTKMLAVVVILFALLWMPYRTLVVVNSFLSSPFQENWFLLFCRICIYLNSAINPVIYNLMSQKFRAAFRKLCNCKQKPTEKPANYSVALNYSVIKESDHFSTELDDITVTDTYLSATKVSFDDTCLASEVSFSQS
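Enhancer read-out: after compound pinning and an initial kinetic agonist-mode read, an EC20 of TRH (10 nM final) was injected and fluo-8 calcium signal (Ex 480/Em 530) followed at 1 s/cycle for 100 cycles in TRHR-expressing cells.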
TRPML1 agonist = activates the human TRPML1 channel; TRPML1-expressing cells, Ca2+ dye fluorescence, FDSS; activation, % (concentration not given with the values); 410,000 tested, 0.12% active; in the data active = activation above about 50%; inconclusive = mostly about 30% to 49%; note: 0% is about no effect
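Kinetic FDSS Ca2+ read in Tet-induced TRPML1-DL cells (ABD Ca8 dye plus quencher, 45-90 min RT loading): baseline, then compound, then 110 s agonist window; EC80 agonist 54-4 at 4uM final added afterwards for a 110 s antagonist window.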
TRHR ag = TRH receptor (human) agonism; AID 493084; 360,000 tested, 0.18% active; TRHR cells, calcium flux fluo-8, FDSS agonist mode; activation, % at 2 µM; in the data active = activation above about 30%; note: 0% is about no effect
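Agonist-mode FDSS calcium read (Ex 480/Em 530, 1 s cycles) in 1536-well TRHR cells with fluo-8 dye, after 10-cycle baseline and 23 nL compound addition; TRH at EC20 (10 nM final) added afterwards for the enhancer phase.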
* = called active by the depositor; ? = inconclusive; nt = no result given. A selection: hits, their analogues and other compounds. The true share with any hit is near 0.99%.

SMILES | TRPV1 potentiator | TRPV1 ag | TRPML1 blocker | TRHR PAM | TRPML1 agonist | TRHR ag
CCCN1CNc2c(c(=O)[nH]c(=S)n2CCc2cccc(C)c2C)C1 | nt | nt | nt | nt | -0.5 | nt
Cc1ccc(-c2noc(-c3ccccc3OCC(=O)Nc3ccccc3[N+](=O)[O-])n2)cc1 | nt | nt | -2.8 | -2.2 | -0.4 | 0.1
COc1ccc(NC(=O)c2ccc3ncsc3c2)c2ccccc12 | 3.3 | 88.3* | 9.5 | -3.9 | 0.7 | -0.3
O=C(Cn1cc(CN(Cc2ccccc2)Cc2ccccc2)nn1)Nc1cc(C(F)(F)F)ccc1Cl | nt | nt | nt | 0.1 | nt | -1.5
Cc1c(-n2cc(C(=O)c3cc(F)ccc3O)cc(C#N)c2=O)c(=O)n(-c2ccccc2)n1C | -3.8 | -2.8 | 6.6 | -2.7 | 7.8 | 22.1
Nc1cccc2cccnc12 | nt | nt | nt | nt | -0.1 | nt
O=[N+]([O-])c1ccc2ncnc(Nc3ccc4c(c3)OCCO4)c2c1 | -17.9 | 11.2 | 43.6 | 6.1 | 0.4 | -1.1
CCN(CC)S(=O)(=O)c1ccc(/C=C/C(=O)Nc2ccc(N3CCOCC3)cc2)cc1 | -18.5 | 90.0* | -9.4 | -2.6 | -0.7 | 0.5
CC1CCCC(C)N1C(=O)COC(=O)CNC(=O)c1ccc(Cl)cc1Cl (stereo not given) | ? | 0.8 | -14.9 | 33.5* | -0.5 | 0.3
Cc1cccc(-n2ncc(C(=O)N3CCN(Cc4ccccc4)CC3)c2C2CCN(C(=O)OC(C)(C)C)CC2)c1 | nt | nt | -14.6 | -11.1 | 51.0* | -0.3
Cc1ccnc2c(Cl)cccc12 | nt | nt | nt | nt | -0.6 | nt
Cc1cccc(NC(=O)C2CCCN(S(=O)(=O)c3c(C)nn(C)c3C)C2)c1 (stereo not given) | nt | nt | -9.2 | nt | 0.0 | nt
COc1ccc(OC)c(CCNC(=O)C2=C(C)C(=O)OC23CCC(C)CC3)c1 (stereo not given) | nt | nt | -12.7 | -7.3 | 0.4 | -0.4
Cc1cccc(C(=O)NCC(=O)OC(C(=O)Nc2cc(C(F)(F)F)ccc2Cl)c2ccccc2)c1 (stereo not given) | nt | nt | nt | -7.0 | nt | 2.3
COc1ccc(/C=C(/NC(=O)/C=C/c2ccccc2)C(=O)O)cc1 | 14.8 | -5.4 | 16.3 | 34.5* | -0.7 | 0.2
O=C(CSc1ccc(Br)cc1)N1CCOCC1 | -31.0 | 80.0* | 4.2 | -0.8 | 0.2 | -0.4
CCCc1nn2c(=O)cc(COC(=O)c3cccc(NC(=O)CCc4ccccc4)c3)nc2s1 | nt | nt | -62.2* | -0.8 | 2.4 | -1.1
CC(C)(C)c1ccc(OCC(=O)Nc2ccncc2)c(Br)c1 | -2.7 | 97.1* | nt | -9.7 | nt | 0.4
COc1cc(S(=O)(=O)N2CCCN(C)CC2)ccc1NC(C)=O | 7.0 | -3.5 | 0.4 | 30.4* | 0.0 | 0.4
Cc1ccc(NC(=O)CSc2nccn2Cc2ccco2)cc1 | -16.8 | 7.3 | -10.0 | -2.4 | 1.0 | 3.0
O=C(Oc1ccc2c(c1)O/C(=C\c1ccncc1)C2=O)c1cccs1 | 3.4 | -9.0 | 1.7 | 6.0 | 3.6 | -0.4
CC(C(=O)Nc1ccccc1F)N1CCN(C)CC1 (stereo not given) | -4.0 | -0.9 | nt | 30.3* | nt | -0.6
O=C(Nc1ccc(Cl)cc1)c1ccc2ncsc2c1 | -7.2 | ? | -2.2 | 0.9 | -0.4 | -0.2
COc1ccc(S(=O)(=O)N2CCC(N3CCN(Cc4ccccc4)CC3)CC2)cc1 | ? | 2.0 | -18.8 | 31.5* | 0.6 | 0.1
Cc1cc(C(C)(C)C)oc1C(=O)N(CC(=O)NC1CCCC1)c1cccc(C(F)(F)F)c1 | -17.8 | ? | -6.0 | -7.9 | 51.6* | 2.0
SMILES | TRPV1 potentiator | TRPV1 ag | TRPML1 blocker | TRHR PAM | TRPML1 agonist | TRHR ag
COc1ccc(-n2ncc(C(=O)N3CCN(Cc4ccccc4)CC3)c2C2CCN(C(=O)OC(C)(C)C)CC2)cc1 | nt | nt | 8.0 | 8.8 | 0.7 | 0.0
COc1ccccc1CN(C)CC(=O)c1c(C)[nH]c2ccccc12 | nt | nt | nt | nt | 0.0 | nt
O=C(/C=C/c1ccccc1)Nc1cccnc1Cl | -30.4 | 84.2* | -11.9 | 2.2 | -1.4 | -1.2
O=C(NCc1ccc(F)cc1)C1CCCN(c2nc3ccsc3c(=O)s2)C1 (stereo not given) | -19.7 | 83.0* | 0.8 | 5.1 | -0.2 | -0.4
O=[N+]([O-])c1ccccc1S(=O)(=O)N1CCN(C2CCN(Cc3ccccc3)CC2)CC1 | -8.6 | 0.3 | 17.6 | 31.1* | -0.1 | 1.4
CN(C)S(=O)(=O)c1ccc2c(c1)/C(=C/c1cc3c([nH]1)CCCC3)C(=O)N2 | 6.5 | ? | -3.4 | -2.1 | ? | 68.8*
